Assay results from PubChem BioAssay (NCI).
The panel holds about 83,000 compounds, 20% with a hit somewhere; the sample as a whole holds those more often.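 Testing used 96-well plates and a 48-hour single-concentration exposure. Example: -40 means 40% of the starting cells died.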 A number with no mark means an inactive call. Activity calls are given as the source filed them. How the source made its calls: active means growth percent below 10; inactive means the rest.

How the values were obtained:
Assay in all cases: NCI-60 one-dose screen, 48 h (100 = growth as untreated, 0 = no growth, -100 = all killed)
Settings in all cases: 10 µM unless noted
[1] = system: RPMI-8226 leukemia
[2] = system: OVCAR-5 ovarian
[3] = system: OVCAR-4 ovarian
[4] = system: SK-OV-3 ovarian
[5] = system: IGROV1 ovarian
[6] = system: OVCAR-3 ovarian
[7] = system: HS 578T breast
[8] = system: NCI/ADR-RES ovarian
[9] = system: T-47D breast
[10] = system: BT-549 breast
[11] = system: MDA-MB-435 melanoma
[12] = system: SW-620 colon
[13] = system: MCF7 breast
[14] = system: HCT-116 colon
[15] = system: HCC-2998 colon
[16] = system: KM12 colon
[17] = system: OVCAR-8 ovarian

SMILES | growth [1] | growth [2] | growth [3] | growth [4] | growth [5] | growth [6] | growth [7] | growth [8] | growth [9] | growth [10] | growth [11] | growth [12] | growth [13] | growth [14] | growth [15] | growth [16] | growth [17]
Cc1cc(N2CCSCC2)nc(NC2CCCC(Nc3ccnc4cc(Cl)ccc34)C2)n1 (stereo unspecified) | -52.6% (active) | 29.7% | 16.8% | 34.8% | -16.1% (active) | -38.4% (active) | -34.2% (active) | 1.15% (active) | -37.2% (active) | -60.2% (active) | -88.5% (active) | -60.8% (active) | -36.3% (active) | -65.6% (active) | -58.3% (active) | 8.04% (active) | –
COc1ccc(C(=O)COc2ccc(/C=C3\Oc4ccc(OC)cc4C3=O)cc2)cc1 | 80.5% | 117% | 115% | 102% | – | 103% | 97.3% | 109% | 103% | 99.2% | 115% | 95.9% | 110% | 84.9% | – | 94% | –
COc1ccc(Nc2nc(SC)nc(-c3cccc([N+](=O)[O-])c3)c2C#N)cc1 | 98.4% | 76.5% | 2.52% (active) | 46.4% | 72.3% | 74.5% | – | 57.9% | 70.1% | 86.9% | 66.5% | 57.9% | 66.7% | 15.8% | 94.3% | 97.7% | 39.4%
COc1ccc2c(c1)O/C(=C\c1cccc(OCC(=O)Nc3nc4c(s3)CCCC4)c1)C2=O | 49.6% | 103% | 62.4% | – | – | 41.5% | 84% | -9.46% (active) | 58.4% | 105% | 83.1% | 89.1% | 86.1% | 77.7% | – | 82% | -23.4% (active)
CCc1nc(N)nc(N)c1C#CC(C)c1ccc(-c2ccncc2)cc1Cl (stereo unspecified) | 15.1% | 57.6% | 30.9% | – | 18.2% | 19.1% | 38.7% | 21.8% | 24% | 23.3% | 22.1% | 20.8% | 14.2% | 13.6% | 25.4% | 12.7% | 20.8%
Cc1nc2c3c(-c4ccccc4)c(-c4ccccc4)oc3ncn2n1 | 92.7% | 95.4% | 83% | – | 94.7% | 111% | – | 94.1% | 70% | 101% | 100% | 96.9% | 101% | 88.5% | 96.2% | 99.3% | 97.3%
Nc1ccn(-c2ccc(Br)cc2)c(=O)n1 | 95.9% | 84% | 104% | 162% | – | 48% | – | 89.5% | 202% | 105% | 96.6% | 98.8% | 108% | 102% | 29.7% | 121% | –
C#CC(F)(F)[C@]1(O)CC[C@H]2[C@@H]3CCC4=CC(=O)CCC4=C3[C@@H](c3ccc(C4CC4)cc3)C[C@@]21C | -42.5% (active) | 9.97% (active) | 10.9% | -79.4% (active) | -48.5% (active) | -73.4% (active) | 33.4% | 11% | 17.5% | 73.1% | 85.1% | 18.5% | 36.9% | 75.8% | 92% | 6.36% (active) | –
Cc1c(/C=C/[N+](=O)[O-])ccc2c1[nH]c1ccccc12 | -15% (active) | 106% | 116% | 114% | 101% | 123% | 104% | 108% | 78.1% | 59.2% | -11.2% (active) | 77.7% | -11.9% (active) | -97.8% (active) | -30.7% (active) | 52.4% | –
O=C(COc1ccc(/C=C2\CSc3ccccc3C2=O)cc1)Nc1nccs1 | -11% (active) | 92.6% | 104% | 127% | -51.8% (active) | 87.5% | 135% | 80.1% | 90% | 112% | 65.4% | 17.3% | 6.72% (active) | 48.2% | 103% | 13.8% | –
O=C1c2cc3c(cc2-c2c1c1cc(F)c(F)cc1c(=O)n2CCCn1ccnc1)OCO3 | -10.1% (active) | 2.22% (active) | 20.9% | – | 21.2% | -7.17% (active) | 52.5% | 6.95% (active) | 4.88% (active) | 12.5% | 8.57% (active) | 8.92% (active) | -1.22% (active) | -12.8% (active) | 13.5% | 3.55% (active) | 12.1%
C=CC(COC(c1ccccc1)(c1ccccc1)c1ccccc1)N(CC)CC (stereo unspecified) | 10.6% | 66.1% | 67.9% | 75.5% | 62% | 71.9% | – | 62.4% | 54.8% | 81.5% | 61.2% | 51.3% | 33.4% | 35.9% | 63% | 54.6% | 77%
COc1cccc(-c2nc3sccn3c2-c2ccnc(NCCNS(=O)(=O)c3ccc(F)cc3)c2)c1 | -14.1% (active) | 49.3% | 22.3% | 43.7% | 28.6% | 42% | – | 10.7% | -4.43% (active) | 9.19% (active) | 23.3% | 42.5% | 18.7% | 22.2% | 50.1% | 22.3% | 20.1%
CC(=O)Oc1ccc(Cl)cc1CN(C(C)=O)C1CCCCC1 | 84% | 103% | 119% | 99.7% | 98.2% | 114% | 104% | 110% | 104% | 107% | 115% | 105% | 97.6% | 102% | 99.4% | 112% | –
O=C(N/N=C/c1c[nH]c2ccccc12)c1cc(-c2ccccc2)on1 | 90% | 97.5% | 85.6% | 91% | 87.2% | 103% | 94.4% | 84.3% | 77.2% | 90.3% | 94.8% | 102% | 79.1% | 90.6% | 92.9% | 92.3% | –
C[n+]1ccccc1/C=C/c1ccc2cccc(O)c2n1 | 105% | 51.5% | 112% | 39.1% | 105% | 112% | – | 109% | 97.6% | 97.6% | 114% | 52.1% | 97.3% | 97% | 95.2% | 41.1% | 100%
O=C1/C(=C/c2cn(-c3ccccc3)nc2-c2ccccc2)SC(=S)N1CCc1ccccc1 | 102% | 107% | 103% | 109% | 108% | 107% | – | 107% | 96.5% | 109% | 97.6% | 100% | 95.3% | 102% | 107% | 100% | 105%
Nc1n[nH]c2ccc([C@@H]3Nc4ccc5[nH]ncc5c4[C@H]4C5C=CC(C5)[C@@H]34)cc12 (stereo partly specified) | 44.7% | 29.5% | 30.2% | – | 16.6% | 7.18% (active) | 3.92% (active) | -27.5% (active) | 80% | 3.98% (active) | -28.1% (active) | 22.8% | 17.8% | 6.63% (active) | 14.3% | 10.4% | 27.1%
